Hit rate of the full screen: of about 1,200 compounds, about 85 (7%) were called active. Where a call stands in place of a potency, no number is given. Calls follow the shape of the full dose curve. Only a selection was taken, and actives are over-represented in it overall.
These compounds were tested against Beta-2 adrenergic receptor (Homo sapiens) (UniProt P07550) (assay: qHTS assay of beta-arrestin-biased ligands of beta2-adrenergic receptor: Hit Validation with GloSensor). Conditions: W9-Glo22F cells, GloSensor cAMP luminescence, beta2AR agonism; series mostly up to 46.1 µM.
Chain of Beta-2 adrenergic receptor (Homo sapiens) (P07550 whole entry, looked up): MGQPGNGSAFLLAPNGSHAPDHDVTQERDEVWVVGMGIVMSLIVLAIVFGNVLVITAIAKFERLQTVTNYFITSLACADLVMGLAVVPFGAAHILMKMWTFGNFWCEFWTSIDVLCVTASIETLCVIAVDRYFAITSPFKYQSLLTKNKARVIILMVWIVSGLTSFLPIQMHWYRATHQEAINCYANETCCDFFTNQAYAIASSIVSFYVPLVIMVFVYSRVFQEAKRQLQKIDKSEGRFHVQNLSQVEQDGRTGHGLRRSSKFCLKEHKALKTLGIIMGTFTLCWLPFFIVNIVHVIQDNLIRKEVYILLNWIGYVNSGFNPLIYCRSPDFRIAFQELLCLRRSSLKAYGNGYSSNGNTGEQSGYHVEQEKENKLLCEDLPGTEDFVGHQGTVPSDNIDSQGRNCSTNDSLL
Source text: The concept of biased agonism is an emerging concept of molecular pharmacology which proposes that seven transmembrane receptors (7TMRs) or G protein-coupled receptors (GPCRs), exist in multiple signaling conformations and complexes and that ligands (either agonists or antagonists) can induce signaling biased responses for distinct signal transduction cascades.
Furthermore, accumulating evidence over the last decade has drawn attention to a novel function of beta-arrestins as signal transducers that scaffold various signaling molecules upon activation of 7TMRs. […] This beta-arrestin-biased signaling presumably leads to distinct physiological outcomes from those by G protein activation.
Additionally, the active receptor conformations which […] on this beta-arrestin signaling are likely different from those activating G protein signaling
The goal of this screening project is to discover and optimize novel beta-arrestin-biased ligands for beta2-AR signaling. A luminescent cell-based assay for beta2-AR-mediated agonism, known as the Tango assay, has been validated in which ligand binding of a recombinant beta2-AR and subsequent recruitment of a recombinant beta-arrestin lead to the release of the transcriptional activator tTA, which upregulates transcription of a tTA-responsive luciferase gene. […] After compounds were identified in this primary screen, they were tested in a counter screen that used luminescence as measure through the GloSensor reagent.
NIH Molecular Libraries Probe Production Network [MLPCN]
NIH Chemical Genomics Center [NCGC]
PI: Bryan Roth (UNC) and Bob Lefkowitz (Duke)
2 uL of W9-Glo22F cells are dispensed into a white 1536-well plate. They are incubated overnight at 37 deg C at 5% CO2. 23 nL of compounds and controls are pinned into the wells. Then 2 uL of GloSensor is added and the plate is incubated for 10 min at room temperature.The plates are then read on the ViewLux for luminescence.
Potency is read from the fitted curve at half-maximal effect.

Row | SMILES | Potency
1 | COc1cccc(OCc2cc(C(=O)N3C[C@H]4C[C@@H](C3)c3cccc(=O)n3C4)no2)c1 | inactive
2 | c1cncc(C2Nc3cccc4cccc(c34)N2)c1 | inactive
3 | COC(=O)C1=C(c2ccc(OCc3ccccc3)cc2)C[C@@H]2CC[C@H]1N2C(=O)NCc1cccc(OC)c1 | inactive
4 | O=C1NC(=O)N(Cc2ccccc2)C(=O)/C1=C/C=C/c1ccco1 | inactive
5 | CNCC(O)c1ccc(OC(=O)C(C)(C)C)c(OC(=O)C(C)(C)C)c1 (stereo not given) | 0.259 µM (active)
6 | COC(=O)C1=C(c2ccc(OCc3ccccc3)cc2)C[C@@H]2CC[C@H]1N2C(=O)NCc1cccc(C(F)(F)F)c1 | inactive
7 | COC(=O)C1=C(c2ccc(-c3ccccc3)c(F)c2)C[C@@H]2CC[C@H]1N2C(=O)NCc1ccco1 | inactive
8 | COc1cccc(C(=O)C2CCCN(Cc3cccc(C)n3)C2)c1 (stereo not given) | inactive
9 | O=c1c2ccccc2nc(/C=C/c2ccc(O)c(O)c2)n1-c1ccccc1 | 32.6 µM (active)
10 | OC12ONC(c3ccccn3)C1N1CCC2CC1 (stereo not given) | inactive
11 | Clc1ccc2c(c1)C(c1ccccc1Cl)=NCc1nnc(N3CCN(CCOc4ccccc4)CC3)n1-2 | inactive
12 | COC(=O)C1=C(c2ccc(OCc3ccccc3)cc2)C[C@@H]2CC[C@H]1N2C(=O)NCc1ccc(OC)c(OC)c1 | 4.11 µM (active)
13 | COC(=O)C1=C(c2ccc(OC)c(OC)c2)C[C@@H]2CC[C@H]1N2C(=O)NCc1cccc2ccccc12 | inactive
14 | COC(=O)C1=C(c2ccc(F)cc2F)C[C@@H]2CC[C@H]1N2C(=O)NCCNC(C)=O | inactive
15 | COC(=O)C1=C(c2ccc(-c3ccccc3)c(F)c2)C[C@@H]2CC[C@H]1N2C(=O)NCCOc1ccc(OC)cc1 | inactive
